PubChem BioAssay AID686979 (National Center for Advancing Translational Sciences (NCATS), 2013)
The campaign covered roughly 420,000 compounds. About 50,000 (12%) were called active. Where a call stands in place of a potency, no number is given. Another 26% or so got no clear call; they are omitted. The sample as a whole holds a higher share of actives than the screen did. A number with no mark means an inactive call. Calls follow the shape of the dose curve; as a rule, active = well fitted inhibition curve with a large enough effect; inconclusive = small, poorly fitted or top-dose-only effect; inactive = flat fitted curve, though single readings scatter.

Experiment: qHTS for Inhibitors of human tyrosyl-DNA phosphodiesterase 1 (TDP1): qHTS in cells in presence of CPT; also: nearly all actives have a fitted effect of over 55% in size
Conditions: chicken DT40 Tdp1-/-;hTDP1 cells + 20 nM CPT, ATP luminescence, 48 h; series mostly up to 46.2 µM
Method in brief: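 Cell growth measured by CellTiter-Glo luminescence after a minimum 48 h, 37 C compound exposure with 20 nM CPT in Tdp1-knockout DT40 cells stably expressing hTDP1, seeded 400/well; qHTS titration format.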
Potency is read from the fitted curve at half-maximal effect.

SMILES | Potency | activity change, negative = growth inhibition
COCCOC1CCN(C(=O)c2ccc(OC)c(OC3CCN(C(C)C)CC3)c2)CC1 | inactive | –
O=C(CN1CCCCC1)NC(=O)Nc1ccccc1F | inactive | –
O=C(COc1ccccc1)Nc1ccc(C(=O)N2CCCC2)cc1 | inactive | –
CSc1ncnc2sc(C)c(C)c12 | inactive | –
CCCCC/C=C\CC1OC1CCCCCCCC(=O)O (configuration not stated) | – | 0.0245% [at 0.628 µM]
C#CCOCCOCCOCCNc1nc(N2CCN(C(=O)C([C@@H](C)O)n3cc([C@@H](N)CCCCN)nn3)CC2)nc(N2CCN(C(=O)[C@H](CCCCN)n3cc(CN)nn3)CC2)n1 (some centres not stated) | inactive | –
O=C(Nc1nnc(S(=O)(=O)N2CCOCC2)s1)c1cccc(Br)c1 | inactive | –
Cc1ccnc(SC2CC(=O)N(c3ccccc3)C2=O)n1 (configuration not stated) | inactive | –
Cc1cc(NC(=O)CN2C(=O)NC(C)(CCc3ccccc3)C2=O)no1 (configuration not stated) | inactive | –
O=C(Nc1ccccc1N1CCCCC1)c1ccc2nccnc2c1 | 20.6 µM (active) | –
Cn1cc(CCC(=O)NCc2ccc3c(c2)OCO3)c2ccccc21 | inactive | –
C=CCNC(=O)CC12CC3CC(C1)CC(CC(=O)NCC=C)(C3)C2 | inactive | –
c1ccc(CCn2nnnc2CN2CCN(C3CCCC3)CC2)cc1 | inactive | –
CC1=C(C(=O)OC2CCCCC2)C(c2cccnc2)n2ncnc2N1 (configuration not stated) | 14.6 µM (active) | –
COc1cccc(C(=O)NC2=NC(c3ccc(N(C)C)cc3)CC(=O)N2)c1 (configuration not stated) | inactive | –
Cc1cccc(N2CCN(C(=O)CCn3c(=O)c4cccn4c4cccnc43)CC2C)c1 (configuration not stated) | 3.66 µM (active) | –
O=C(Nc1nnc(Cc2ccc(Cl)cc2)s1)c1cccnc1 | inactive | –
CSCCC(NC(=O)COc1ccccc1)C(=O)OCCOc1ccc(Br)cc1 (configuration not stated) | inactive | –
CCCC(=O)N1CCC1(C)C(=O)Nc1ccc(-n2cncn2)cc1 (configuration not stated) | inactive | –
Cc1cccc(CN2CCC(n3nccc3NC(=O)c3ccccc3C)CC2)n1 | inactive | –
C/C(=N\NC(N)=S)c1cccnc1 | inactive | –
O=C1NCCn2nc3ccccc3c21 | inactive | –
Nc1cc(=O)c2[nH]cnc2[nH]1 | inactive | –
CCC(=O)N(Cc1cc2cc(OC)ccc2[nH]c1=O)c1ccccc1C | inactive | –
CC(=O)Nc1cccc(OCC(=O)/C=C2\N(C)c3ccccc3C2(C)C)c1 | 6.51 µM (active) | –
Cc1ccc(S(=O)(=O)N2CC(O)C[C@H]2C(=O)OCC(=O)Nc2ccc(N3CCOCC3)cc2)cc1C (some centres not stated) | inactive | –

SMILES | Potency | activity change, negative = growth inhibition
COC(=O)C(C)n1cnc2c(nnn2-c2ccc(F)cc2)c1=O (configuration not stated) | inactive | –
CCOc1ccc(C(=O)Nc2ccc3nc4c(c(Nc5ccccc5OC)c3c2)CCCC4)cc1 | 4.11 µM (active) | –
COc1ccc(Cl)cc1NC(=O)CSc1nc2ccccc2c2nc(-c3ccccc3)nn12 | inactive | –
CCn1c(CNC(=O)C23CC4CC(CC(C4)C2)C3)nnc1SCC(=O)Nc1ccc(OC)cc1 | inactive | –
Cc1cc(N2CCN(C)CC2)nc2ccc(NC(=S)N3CCOCC3)cc12 | inactive | –
COc1ccc(C(=O)N2CCN(c3ccc(C(C)=O)cc3F)CC2)cc1S(=O)(=O)NC1CC1 | inactive | –
COc1ccc(N(CC(=O)Nc2ccc(C)cc2C)S(=O)(=O)c2ccccc2[N+](=O)[O-])c(OC)c1 | inactive | –
Cn1cccc1C(=O)N1CCc2ccccc2C1 | inactive | –
COc1cc(C(F)(F)F)c(C(=O)N(C)c2ccc(Cl)cc2)cn1 | inactive | –
COCCn1c(C)cc(C(=O)CSc2nnc(C3CC3)n2C2CC2)c1C | inactive | –
CC(NS(=O)(=O)c1ccc(Br)cc1)C(=O)NCC1CCCO1 (configuration not stated) | inactive | –
COc1ccc2c(c1)CCc1cnc(-n3ncc(C(=O)NCCN4CCOCC4)c3C)nc1-2 | inactive | –
CC(NC(=O)C(C)(C)C)C(c1cccs1)N1CCN(Cc2ccccc2)CC1 (configuration not stated) | 20.6 µM (active) | –
CCCc1nn2c(=O)cc(COC(=O)c3ccc(NC(=O)COc4ccc(F)cc4)cc3)nc2s1 | inactive | –
CCC1CN(CCNC(=O)c2cccc(C)n2)Cc2cc(OC)ccc2O1 (configuration not stated) | – | 5.22% [at 9.04 µM]
CCOc1ccc(CNC(=O)c2ccc3c(c2)nnn3C2CCCC2)cc1 | inactive | –
CC(=O)Nc1nc(N(C)C)nc(N(C)C)n1 | inactive | –
O=Nc1c(O)cc(O)c2ccccc12 | inactive | –
COc1cccc(CC(=O)Nc2ccc(-c3csc(C)n3)cc2)c1 | inactive | –
CC(C)(Oc1ccc(Cl)cc1)C(=O)OCC(=O)NCCc1ccc(S(N)(=O)=O)cc1 | inactive | –
Cc1ccc(-n2nc3c(=O)n(C(C)C(=O)NCc4ccc5c(c4)OCO5)nc(C)c3c2C)cc1 (configuration not stated) | 18.4 µM (active) | –
CCOc1ccc(-n2c(O)c(/C=N/Nc3nc(C)cc(C)n3)c3ccccc3c2=O)cc1 | 2.59 µM (active) | –
COc1cc(OC)cc(C(=O)NCC(=O)OCC(=O)NC(C)CCc2ccccc2)c1 (configuration not stated) | inactive | –
O=C(CNS(=O)(=O)c1ccccc1)NCC(=O)OCc1ccccc1F | inactive | –
COc1ccc(NC(=O)CCCNC(=O)Cn2cnc3sc4c(c3c2=O)CCCC4)cc1OC | inactive | –
O=C(Nc1ccc(Oc2ccccc2)cc1)C1CCN(S(=O)(=O)c2ccc(Cl)cc2)CC1 | inactive | –

SMILES | Potency | activity change, negative = growth inhibition
Cc1ccc(S(=O)(=O)N[C@@H](Cc2ccccc2)C(=O)N2CCC(C(=O)N[C@H](C(=O)O)C(C)O)CC2)cc1 (some centres not stated) | inactive | –
CC(C)(O)C#Cc1ccc(CNC[C@H]2O[C@@H](n3cnc4c(=O)[nH]c(N)nc43)[C@H](O)[C@@H]2O)s1 | inactive | –
CN(Cc1ccc(CNC[C@H]2O[C@@H](n3cnc4c(N)ncnc43)[C@H](O)[C@@H]2O)o1)S(C)(=O)=O | inactive | –
Cc1[nH]c2ccccc2c1C(=O)C(C)Sc1nnc(C2CC2)o1 (configuration not stated) | inactive | –
CCOC(=O)c1nnn(-c2nonc2-n2cccc2)c1CN1CCC(C(=O)OCC)CC1 | 18.4 µM (active) | –
CCCc1nc(SCC(=O)N2CCCC2)c2c(=O)n(C)c(=O)n(C)c2n1 | inactive | –
CC1CCN(CC(O)COc2ccc(C(=O)c3ccccc3)cc2)CC1 (configuration not stated) | inactive | –
COc1ccccc1/C=N\Nc1cc(C)nc(-n2nc(C)cc2C)n1 | 6.51 µM (active) | –
Cc1cc(NC(=O)c2ccccc2C)no1 | inactive | –
CCCc1cc(=O)n2[nH]c(NCc3ccc(CC)cc3)nc2n1 | inactive | –
CCCc1[nH]nc2c1C(C1CC=CCC1)C(C#N)=C(N)O2 (configuration not stated) | 16.4 µM (active) | –
O=c1cc(-c2ccccc2)nc(N2CCCCC2)[nH]1 | inactive | –
CCNC(=O)C1(C)CCN(Cc2ccc(C(=O)OCC)o2)C1 (configuration not stated) | inactive | –
NC(=O)COc1ccc(NC(=O)c2ccccc2-c2ccccc2)cc1 | inactive | –
CCOc1ccc(OCC(=O)OC(C)C(=O)NC2CCCCC2C)cc1 (configuration not stated) | inactive | –
C#CC(C)(C)NC(=O)CSc1nc2c(c(=O)n(C)c(=O)n2C)n1CCCC | inactive | –
O=C(Nc1cc(-c2nn(CC(=O)N3CCCCC3)c(=O)c3ccccc23)ccc1N1CCOCC1)c1ccc(Cl)cc1 | inactive | –
CC(=O)N1CC[n+]2c(-c3ccc([N+](=O)[O-])cc3)csc21 | 18.4 µM (active) | –
CCCCCCn1c(=O)n2n(c1=O)C[C@]1(OC(=O)NCc3ccc(OC)c(OC)c3)CN(S(=O)(=O)c3ccc(C)cc3)C[C@]1(O)C2 | 23.1 µM (active) | –
CNC(=O)C[C@H]1C(=O)N(c2ccc(OC)cc2)C[C@@H]1Cc1ccccc1 | inactive | –
Cc1ccc(-c2noc(CCC(N)=O)n2)cc1 | inactive | –
Cc1ccc(-c2nnc(SCc3ccccc3C)o2)cc1 | inactive | –
CN(C(=O)CN1C(=O)/C(=C/c2ccc(Cl)cc2)SC1=S)C1CCS(=O)(=O)C1 (configuration not stated) | 18.4 µM (active) | –
CCOc1ccccc1CNC(=O)C1CCCN(S(=O)(=O)c2ccc3c(ccn3C)c2)C1 (configuration not stated) | 14.6 µM (active) | –
CCOC(=O)C1CCc2nc3ccccc3c(=O)n21 (configuration not stated) | inactive | –
CCN(CC)c1ccc(/C=N/NC(=O)CNC(=O)c2cccs2)cc1 | inactive | –

SMILES | Potency | activity change, negative = growth inhibition
CC1CC(NC(=S)N(C)C)CC(C)(C)C1 (configuration not stated) | inactive | –
COC(=O)c1scc(C)c1NC(=O)CSc1ccc(Cl)cc1 | inactive | –
COc1cccc(N2CC(NS(=O)(=O)c3ccc(Cl)cc3)CC2=O)c1 (configuration not stated) | inactive | –
Nc1ccccc1SCc1cc([N+](=O)[O-])cc2c1OCOC2 | inactive | –
O=C(C(=O)N1CCc2ccccc2C1)c1c[nH]c2ccccc12 | inactive | –
CCOc1cc(/C=N/NC(=O)c2cccc(S(=O)(=O)N3CCOCC3)c2)ccc1OCC(=O)N(C)C | inactive | –
CC(=O)NC(Cc1c[nH]c2ccccc12)C(=O)O (configuration not stated) | inactive | –
COc1cccc(C(=O)Nc2c3c(nn2-c2cccc(C)c2C)CS(=O)(=O)C3)c1OC | 35.5 µM (active) | –
COc1cccc(OCC(=O)NCCS(=O)(=O)N2CCN(c3ccccc3)CC2)c1 | inactive | –
O=C(Nc1cccc2cccnc12)c1ccc2sc([C@H]3C[C@H](O)[C@@H](CO)O3)nc2c1 | 18.4 µM (active) | –
Cc1nn(CCOc2ccccc2)c(=O)n1-c1ccccc1F | inactive | –
C=CCN1CCN(C(=O)CCCc2ccccc2)CC1 | inactive | –
CNC(=O)NC(=O)C(OC(=O)c1cccc(S(=O)(=O)N2CCCCC2)c1)c1ccccc1 (configuration not stated) | inactive | –
C=CCn1c(CCNC(=O)c2cccs2)n[nH]c1=S | inactive | –
C=CC(C1=CC(=O)C=CC1=O)c1ccc(O)cc1 (configuration not stated) | 1.64 µM (active) | –
CC12CCCCC1=CC(=O)CC2 (configuration not stated) | inactive | –
O=C(CC1Oc2ccccc2NC1=O)NCc1ccc(F)cc1 (configuration not stated) | inactive | –
COCCSc1nnc(NC(=O)c2cc(OC)c(OC)cc2[N+](=O)[O-])s1 | inactive | –
CC(=O)NNc1cc(=O)c2c(=O)n(C)c(=O)n(C)c2[nH]1 | inactive | –
COCCNC(=O)C(c1ccc(O)cc1)N(C(=O)CCC(=O)Nc1nccs1)c1ccc(C)cc1 (configuration not stated) | inactive | –
CC(=O)NC(=S)NNC(=O)c1ccc(Br)cc1 | 6.51 µM (active) | –
COc1ccccc1-n1cn[nH]c1=S | 29.1 µM (active) | –
O=C(c1ccc(=O)oc1)N1CCC(C(O)(c2ccccc2)c2ccccc2)CC1 | inactive | –
CC(C)CN(C(=O)c1cccc(S(=O)(=O)N2CCCCC2)c1)C1CCS(=O)(=O)C1 (configuration not stated) | inactive | –
